This passage reports Potency and activation results from PubChem BioAssay (Tox21).

Records with an inconclusive call do not appear. Entries that show only a call come without a potency. Unmarked numbers belong to inactive results. Calls of active or inactive are those of the source. Calls follow the shape of the full dose curve.

The test in a line: p53 small molecule agonists, cell-based qHTS assay with human liver microsomes (AID 1963577).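 Also: p53 response element beta-lactamase reporter cells with liver microsomes plus NADPH.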 To be noted: HCT-116 p53RE-bla with human liver microsomes, ratio, 16 h; series mostly up to 66 µM. The source says: National Center for Advancing Translational Sciences [NCATS]
Division of Preclinical Innovation [DPI]
U.S. Environmental Protection Agency [EPA]
National Institutes of Environmental Health Sciences [NIEHS]
National Toxicology Program [NTP]
U.S. Food and Drug Administration [FDA]
p53, a tumor suppressor protein, is activated following cellular insult, including DNA damage and other cellular stresses. The activation of p53 regulates cell fate by inducing DNA repair, cell cycle arrest, apoptosis, or cellular senescence. The activation of p53, therefore, is a good indicator of DNA damage and other cellular stresses. […] The activation of the reporter gene under culture conditions can be detected by fluorescence intensity.
Tox21 Assay Protocol Summary:
The p53RE-bla cells were dispensed at 4,000cells/3ul/well in 1536-well black-clear bottom plates. After the assay plates were incubated at 37 C, 5% CO2 incubator for 5 hours, 23 nL of compounds dissolved in DMSO, positive controls or DMSO only was transferred to the assay plate. Following compound addition, 3 uL of human liver microsomes (XenoTech, Kansas City, KS) at final concentration of 0.5 mg/mL and 1uL of Beta-Nicotinamide adenine dinucleotide 2-phosphate (NADPH) at final concentration of 0.5 mg/mL were transferred to the assay plate. The plates were incubated at 37 C for 16 hours. 1 uL of LiveBLAzer detection mixture was added to each well and the plates were incubated at room temperature in the dark for 2 h.
Background: qHTS replaces the single test concentration by a dilution series.
Take `NC(CO)C(=O)NNCc1ccc(O)c(O)c1O` (stereo not given): the Potency result is “inactive”.
The same measure, in the same setting: under `C=C(C)C(=O)OCCCC` stands “inactive”.
On the same count and under the same terms, under `CN(C)CCCOc1nn(Cc2ccccc2)c2ccccc12` stands “inactive”; under `CC(C)(C)c1cc(CCC(=O)OCCSCCOC(=O)CCc2cc(C(C)(C)C)c(O)c(C(C)(C)C)c2)cc(C(C)(C)C)c1O`, “inactive”.
As to `CN1CCC(=C2c3ccccc3CCc3sccc32)CC1`, the Potency result is “inactive”.
Same read-out and setting: then `CCCCCCCC(C)=O`, with “inactive”.
Take `CN1CCN(CC(=O)N2c3ccccc3C(=O)Nc3cccnc32)CC1`: the activation was 8.34% [at 5.99 µM].
On to `CCCCCCCCCCCCCCN(CCO)CCO`, for which the Potency entry is “inactive”.
With `O=C(O)CCSCCC(=O)O`, the Potency result is “inactive”.
For the molecule `COc1cc(N)c(Cl)cc1C(=O)NC1CCN(CCCOc2ccc(F)cc2)CC1OC` (stereo not given), the Potency result was “inactive”.
Same read-out and setting: under `COC(=O)[C@@H]1[C@H]2C[C@H]3c4[nH]c5ccccc5c4CCN3C[C@@H]2CC[C@@H]1O` stands “inactive”; under `CC(=O)OC(C)c1ccccc1` (stereo not given), “inactive”; under `O=C(O)CCNC(=O)c1ccc(N=Nc2ccc(O)c(C(=O)O)c2)cc1`, “inactive”.
Still for that read-out and setting: then `Cc1cccc(C)c1OCC(=O)N[C@@H](Cc1ccccc1)[C@@H](O)C[C@H](Cc1ccccc1)NC(=O)[C@H](C(C)C)N1CCCNC1=O`, with “inactive”.
Still for that read-out and setting: then `C[C@@H]1C[C@H]2[C@@H]3CCC4=CC(=O)C=C[C@]4(C)[C@@]3(F)[C@@H](O)C[C@]2(C)[C@H]1C(=O)CO`, with “inactive”; and `COc1cc(C)ccc1C(C)C`, with “inactive”; and `O=C1C(CCS(=O)c2ccccc2)C(=O)N(c2ccccc2)N1c1ccccc1` (stereo not given), with “inactive”.
Turning to `NC(=O)N1c2ccccc2CC(=O)c2ccccc21`, the Potency result was “inactive”.
The same measure, in the same setting: then `CC(=O)Nc1ccc(C)cc1C`, with “inactive”.
As for `Nc1ccc(Cl)cc1[N+](=O)[O-]`, the Potency entry is “inactive”.
On the same count and under the same terms, then `CCOC(=O)OCC/C(SC(=O)OCC)=C(\C)N(C=O)Cc1cnc(C)nc1N`, with “inactive”.
The same measure, in the same setting: then `Cc1cccc(C(C)(C)C)c1O`, with “inactive”.
Still for that read-out and setting: then `COC(=O)CCCCCCCCC(=O)OC`, with “inactive”; and `CCN1CCC[C@H]1CNC(=O)c1cc(S(N)(=O)=O)ccc1OC`, with “inactive”; and `O=C(NCCCN1CCOCC1)c1ccc(Cl)cc1`, with “inactive”.
For the molecule `CCCCCCCCCCCCCCCCCO`, the activation is 4.84% [at 13.5 µM].
Consider `O=S(=O)(O)c1ccc(N=Nc2c(O)ccc3ccccc23)cc1`, for which the Potency result is “inactive”.
Still for that read-out and setting: under `CCOC(=O)C1CC(=O)C(=C(O)C2CC2)C(=O)C1` (stereo not given) stands “inactive”; under `COc1ccc(C(=O)Nc2nc3ccccc3c(NCc3ccccc3)c2C#N)cc1`, “inactive”.
Still for that read-out and setting: under `O=C1CC2(CCCC2)CC(=O)N1CCNCC1COc2ccccc2O1` (stereo not given) stands “inactive”; under `CCCCC/C=C/CC(=O)OC`, “inactive”.
Same read-out and setting: then `O=[N+]([O-])c1ccc(F)c(Cl)c1`, with “inactive”; and `CC(C(=O)O)c1cccc(Oc2ccccc2)c1` (stereo not given), with “inactive”.
Turning to `Cc1cc(O)c(C(C)(C)C)cc1Sc1cc(C(C)(C)C)c(O)cc1C`, the Potency result was “inactive”.
On the same count and under the same terms, then `O=C(Nc1cccc2c(=O)cc(-c3nn[nH]n3)oc12)c1ccc(OCCCCc2ccccc2)cc1`, with “inactive”.
With `CCCCC/C=C/CC1CC(=O)OC1=O` (stereo not given), the Potency entry was “inactive”.
Turning to `CNCCC(Oc1ccccc1OC)c1ccccc1` (stereo not given), the Potency result is “inactive”.
Still for that read-out and setting: under `c1ccc(C[P+](c2ccccc2)(c2ccccc2)c2ccccc2)cc1` stands “inactive”; under `CCn1cc(C(=O)O)c(=O)c2cc(F)c(N3CCNC(C)C3)c(F)c21` (stereo not given), “inactive”.
The same measure, in the same setting: then `C=CC(C)(O)CCCC(C)CCCC(C)CCCC(C)C` (stereo not given), with “inactive”.
